A selection: hits, their analogues and other compounds. The true share with any hit is near 3.2%.
Sm TGR block: S. mansoni TGR enzyme inhibition; Q962Y6; purified TGR, DTNB reduction, TNB absorbance 405 nm; Potency, µM (series often up to 114 µM), inactives show at the top dose activity change, negative = inhibition, usual class: inhibitors; 3% of 360,000 active; also: nearly all actives have a fitted effect of over 60% in size
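TGR 20 nM + NADPH 100 uM (dispensed conc.), cpd preinc 15 min RT; start with NADPH (500 uM addition) then DTNB (15 mM addition). Kinetic TNB absorbance, 405 nm filter. Four-parameter Hill fit across titration.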
LmPK inhibitor: LmPK (Leishmania mexicana) enzyme inhibition; purified LmPK, Kinase-Glo ATP luminescence, 1 h; Potency, µM (series often up to 57.5 µM), inactives show at the top dose activity change, negative = inhibition, most hits filed as inhibitors; 0.37% of 290,000 active
Target sequence (Q27686 whole entry, looked up): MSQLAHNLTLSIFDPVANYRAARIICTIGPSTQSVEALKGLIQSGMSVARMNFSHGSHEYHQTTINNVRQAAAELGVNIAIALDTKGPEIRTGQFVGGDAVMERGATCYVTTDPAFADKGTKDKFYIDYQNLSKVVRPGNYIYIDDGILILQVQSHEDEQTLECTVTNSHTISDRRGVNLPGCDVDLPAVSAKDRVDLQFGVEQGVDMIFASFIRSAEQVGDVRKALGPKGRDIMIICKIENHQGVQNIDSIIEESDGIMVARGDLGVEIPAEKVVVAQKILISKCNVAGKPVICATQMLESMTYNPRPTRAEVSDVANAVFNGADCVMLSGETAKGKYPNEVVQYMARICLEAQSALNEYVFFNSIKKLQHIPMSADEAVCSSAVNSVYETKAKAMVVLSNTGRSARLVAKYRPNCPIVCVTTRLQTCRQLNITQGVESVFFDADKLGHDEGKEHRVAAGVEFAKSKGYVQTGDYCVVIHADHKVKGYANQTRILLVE
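Pyruvate kinase activity monitored as ATP production (luciferase luminescence). Conditions: 0.1 nM enzyme, 0.5 mM PEP, 0.1 mM ADP, 1 h, RT; normalized against uninhibited and no-enzyme wells.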
Tb PYK inh: T. brucei pyruvate kinase inhibition; 0.12% of 410,000 active; TbPYK enzyme, Kinase-Glo Plus ATP luminescence, 45 min; Q57TT1; Potency, µM (highest dose often 76.8 µM), for the others: at the highest dose activity, negative = inhibition, usual class: inhibitors; also: nearly all actives have a fitted effect of over 50% in size
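Luminescent Kinase-Glo Plus end-point after 45 min room-temperature reaction of T. brucei pyruvate kinase started with 130 uM ADP (final). Buffer TEA 50 mM pH 7.2 with KCl, MgCl2, BSA, Tween-20; titration-based qHTS with fitted concentration-effect curves.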
AMA1-RON2 inh: inhibitors of Plasmodium falciparum AMA1-RON2 interaction; AlphaScreen AMA1-biotinylated RON2 peptide binding; Potency, µM (top dose mostly 58.2 µM), for inactives: at the highest dose activity change, negative = inhibition, usual class: inhibitors; 0.2% of 360,000 active; AID 720542;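 also: 0% = vehicle wells and -100% = peptide control; nearly all actives have a fitted effect of over 45% in size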
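AMA1 (3D7) with his tag at 25 nM final met compounds first, then biotinylated RON2 peptide at 25 nM; detection used donor plus acceptor beads, 10 µg/mL apiece, read by AlphaScreen after 30 min at room temperature.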
RE007 growth inh: less growth of the S. pombe RE007 Vpr strain. S. pombe RE007 Vpr strain, BacTiter-Glo ATP luminescence, 24 h. Potency, µM (top dose mostly 92.2 µM), for inactives: at the top dose activity change, negative = less growth, hits mostly inhibitors. 0.21% of 360,000 active; active = well fitted falling curve with a large enough effect; inconclusive = small, poorly fitted or top-dose-only effect; inactive = no such curve, though single readings can be large or run the other way; also: nearly all actives have a fitted effect of over 50% in size
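Fission yeast strain RE007, carrying one chromosomally integrated HIV-1 vpr copy, was seeded at OD 0.01 in PMG+AL medium with 23 nL pinned compound. After 24 h at 30 °C and 99% humidity, viability was read by BacTiter-Glo luminescence.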
Active calls of the source: *; u = inconclusive; x = no result shown; ! = a repeat was not active; [ ] = remark or other dose. Unless noted, calls follow the shape of the dose curve; as a rule, active = well fitted curve in the direction sought with a large enough effect; inconclusive = small, poorly fitted or top-dose-only effect, or another doubt; inactive = no such curve, though single readings can be large; an effect the other way counts as inactive or inconclusive. Unless noted, % is scaled to controls: 0 for no effect and ±100 for the full control effect; potency is read from the fitted curve at half-maximal effect.

SMILES	Sm TGR block	LmPK inhibitor	Tb PYK inh	AMA1-RON2 inh	RE007 growth inh
CCC(c1nnnn1Cc1ccco1)N(Cc1ccccc1OC)Cc1cc2cc(C)ccc2[nH]c1=O (stereo not drawn)	-20.7%	7.9%	-5.5%	4.8%	7.1%
Cc1ccc(C(=O)CCS(=O)(=O)c2ccc(Cl)cc2)cc1	0.355µM*	-7.2%	-2.0%	-4.8%	-14.9%
COc1ccc(-c2nc(CS(=O)CC(=O)NC3CCCCC3)c(C)o2)cc1 (stereo not drawn)	u	-8.9%	4.7%	-6.6%	1.7%
Oc1cccc(NC(=S)Nc2ccccc2)c1	15.8µM*	0.8%	2.6%	9.9%	-2.5%
CS/C(=C\[N+](=O)[O-])Nc1ccccc1	0.251µM*	-0.4%	-4.3%	9.9%	-20.1%
O=C(c1ccco1)N1CCN(S(=O)(=O)Cc2ccccc2Cl)CC1	31.6µM*	6.0%	-10.8%	4.6%	12.1%
COc1cc(-c2nnc(NC(=O)CCS(=O)(=O)c3ccccc3)o2)cc(OC)c1OC	28.2µM*	x	6.1%	53.2%	1.8%
COc1cccc(-c2nc(=S)c3c(n2Cc2ccco2)CCCC3)c1	u	6.4%	-5.7%	25.8%	-19.0%
Cc1cc(CNC(=S)Nc2ccc(Br)cc2Cl)nn1C	7.94µM*	3.1%	-6.2%	8.7%	6.7%
COc1ccc(NC(=O)c2csnn2)cc1Cl	-1.2%	x	-7.4%	x	x
O=C(O)CCC(=O)Nc1cccc(-c2nnc(-c3ccccc3)o2)c1	25.1µM*	-3.0%	3.8%	3.8%	-9.9%
Cc1ccc(C(=O)CNc2cccc([N+](=O)[O-])c2)cc1	6.4%	8.1%	8.0%	20.4%	-8.6%
COc1ccccc1N1CCN(C(=O)c2cnc(N3CCCCC3)c3ccccc23)CC1	-12.8%	x	-0.1%	x	x
O/N=C/c1ccccc1OCc1ccccc1Cl	-18.7%	1.2%	17.9%	12.2%	44.7µM*
CCOc1ccc(NC(=O)c2c(NCc3cc(OC)c(OC)cc3OC)sc3c2CCCC3)cc1	-27.1%	x	-17.5%	x	x
CCN(CC)[C@@H](C)CN1c2ccccc2Sc2ccccc21	x	x	2.3%[33.2 µM]	x	x
Cc1ccc(S(=O)(=O)N2CCOC23CCN(C(=O)c2ccc(Cl)cc2Cl)CC3)cc1	7.94µM*	-1.2%	-15.4%	-5.9%	3.3%
Cc1ccc(CNC(=O)CSc2c3c(nc4cc(Cl)ccc24)CCCC3)o1	8.91µM*	3.2%	-24.6%	6.1%	-28.7%
Cc1nc(N2CCOCC2)nc(Oc2ccccc2)c1[N+](=O)[O-]	7.08µM*	-4.8%	1.7%	-3.2%	12.8%
CC1=CC2/C=C(\C)CCC(O)C(O)/C=C/C(=O)C23C(=O)NC(CC(C)C)C3C1C (stereo not drawn)	3.98µM*	-1.7%	u	-2.9%	7.3%
Cc1ccccc1-n1c(O)c(C(c2ccncc2)c2c(O)n(-c3ccccc3C)c(=O)[nH]c2=O)c(=O)[nH]c1=O	1.12µM*	4.8%	2.2%	-0.1%	-1.9%
COc1ccc(-c2nc(SCC(=O)NC(C)CCc3ccccc3)n[nH]2)cc1 (stereo not drawn)	1.5%	x	0.7%	x	x
O=C(COC(=O)c1ccc(-c2ccc([N+](=O)[O-])cc2)o1)NC(=O)NC1CCCCC1	39.8µM*	4.5%	-18.4%	-6.3%	x
O=C(NCc1ccc(Cl)cc1)C1CCN(S(=O)(=O)c2ccccc2)CC1	25.1µM*!	9.8%	-7.2%	-1.3%	-7.4%
COc1ccccc1CN1CCNC(=O)C1CC(=O)O (stereo not drawn)	79.4µM*	7.1%	1.7%	0.2%	10.6%
SMILES	Sm TGR block	LmPK inhibitor	Tb PYK inh	AMA1-RON2 inh	RE007 growth inh
Cc1c(C(=O)c2ccc(F)cc2F)c2ccccn2c1CCC#N	35.5µM*	6.5%	-9.9%	-21.3%	-6.1%
COc1cc(OC)c(NC(=O)CC(c2cccs2)N2Cc3ccccc3C2=O)cc1Cl (stereo not drawn)	-7.7%	x	1.6%	x	x
CC(=O)CCc1oc2ccc([N+](=O)[O-])cc2c1-c1ccc(C)o1	20µM*	-3.2%	-14.4%	0.2%	-16.6%
COc1ccc(C(=O)Oc2cccnc2)cc1	8.0%	8.9%	1.3%	-2.2%	-11.9%
O=C(NC(Cc1ccccc1)C(=O)O)C1CCN(S(=O)(=O)c2cccc(C(F)(F)F)c2)CC1 (stereo not drawn)	1.8%	-5.9%	-2.4%	3.5%	-9.9%
COc1ccc(N2CCN(Cc3csc(C)c3-c3ccc(C)cc3)CC2)cc1	-18.3%	12.1%	-0.4%	10µM*	3.2%
Cc1occc1C(=O)N/N=C/c1cnn(C)c1C	-8.5%	15.8µM*	-16.4%	31.9%	1.0%
Cc1ccc2c(c1)COc1c3ccc(C(=O)N4CCOCC4)cc3nn1-2	-1.5%	15.8µM*	-15.0%	-9.7%	-33.0%
C=CCOc1c(/C=N\NC(N)=O)cccc1OC	-10.0%	1.4%	3.1%	0.9%	-9.3%
CC(C)C(C(=O)O)N1C(=O)/C(=C/C=C/c2ccco2)SC1=S (stereo not drawn)	11.2µM*	-0.1%	-17.8%	u	-21.5%
CCCCCCCCCCCCCCNCCO	x	x	2.5%	x	x
COc1cc(OC)c(OC)cc1/C=C1/C(=O)NC(=O)N(Cc2ccccc2)C1=O	u	1.3%	-23.5%	-2.8%	0.4%
COc1ccc(C(=O)Nc2ccccc2C(=O)OCc2cc(=O)n3nc(C4CC4)sc3n2)cc1	-2.5%	x	-4.5%	x	x
C[C@@H]1CN(CC(=O)Nc2ccc3c(c2)Cc2cccc(-c4cc(=O)cc(N5CCOCC5)o4)c2S3)C[C@H](C)O1	x	x	0.0%	x	x
CCOC(=O)c1c(C)c(-c2ccccc2)n(CC(=O)NCc2cccc(OC)c2)c1C	-1.0%	x	2.6%	x	x
Cc1cccc2nc(Cn3c(=O)n(-c4ccc(Cl)cc4)c(=O)c4c5c(sc43)CCC5)cc(=O)n12	-3.0%	x	3.2%	x	x
Cc1ccc(NC(=O)N2CCc3ccccc32)cc1	0.0%	25.1µM*	-26.1%	2.6%	u
Cc1ccccc1CC1S/C(=N/N=C/c2ccco2)NC1=O (stereo not drawn)	-15.5%	3.2%	x	x	x
Cc1ccc(CC2CC(=O)N(Cc3ccco3)C2=O)cc1 (stereo not drawn)	12.6µM*	5.5%	-25.8%	-7.0%	-17.1%
Cc1cc(-c2ccccc2)nc2cc(C(=O)Nc3cc(C(F)(F)F)ccc3Cl)nn12	-0.3%	x	-5.4%	x	x
Oc1ccccc1C1=Nc2ncnn2C(c2ccc(F)cc2)C1 (stereo not drawn)	14.1µM*	17.5%	-6.4%	10.8%	-8.4%
CN(C)c1cc[n+](CC(=O)Nc2c(Cl)cc(Cl)cc2Cl)cc1	39.8µM*	-2.9%	6.9%	-16.0%	-23.0%

Screening data: PubChem, National Center for Advancing Translational Sciences (NCATS)
